One molecule from PubChem BioAssay (NCATS) can be followed below.

Test [1] can be described thus: Cell Viability - LYMP2-014 (AID 983; active = well fitted curve in the direction sought with a large enough effect; an effect the other way counts as inactive or inconclusive;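 also: plate controls were DMSO only for no effect and 92 µM tetraoctylammonium bromide for full effect; nearly all actives have a fitted effect of over 50% in size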). The method, boiled down: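 Luminescent ATP signal (CellTiter-Glo, 30 min at room temperature) serves as the viability read-out after 24 hr compound exposure at 37 C. Cells were seeded at 2500 per well and settled 5 hr beforehand.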
The nature of test [2]: Cell Viability - LYMP2-018 (AID 985; active = well fitted curve in the direction sought with a large enough effect; an effect the other way counts as inactive or inconclusive;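 also: plate controls were DMSO only for no effect and tetraoctylammonium bromide at 92 µM for full effect; nearly all actives have a fitted effect of over 50% in size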). The method, boiled down:
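Luminescent ATP signal (CellTiter-Glo, read after 30 min at room temperature) reports viable cells after 24 hr compound treatment at 37 C. Concentration-response data were fitted to the standard Hill equation for AC50.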

Test [3] in a line: Cell Viability - LYMP2-020 (AID 986; active = well fitted curve in the direction sought with a large enough effect; an effect the other way counts as inactive or inconclusive;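 also: plate controls were DMSO only for no effect and tetraoctylammonium bromide at 92 µM for full effect; nearly all actives have a fitted effect of over 55% in size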). The essentials: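 Luminescent ATP signal (CellTiter-Glo, 30 min at room temperature) is the read-out after 24 h compound treatment of lymphoblastoid cells at 37 C. AC50 values come from Hill-equation fits across concentrations.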
Test [4] can be described thus: Cell Viability - LYMP2-024 (AID 988; active = well fitted curve in the direction sought with a large enough effect; an effect the other way counts as inactive or inconclusive;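 also: plate controls were DMSO only for no effect and 92 µM tetraoctylammonium bromide for full effect; nearly all actives have a fitted effect of over 60% in size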). The method, boiled down:
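Steps: seed 2500 cells/well, 5 hr 37 C; add compound, 24 hr 37 C; add CellTiter-Glo, 30 min room temperature; read luminescence. AC50 derived by Hill modelling of concentration-dependent ATP loss.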

The nature of test [5]: Cell Viability - LYMP2-026 (AID 989; active = well fitted curve in the direction sought with a large enough effect; an effect the other way counts as inactive or inconclusive; also: % is scaled to controls: 0 for no effect and ±100 for the full control effect; nearly all actives have a fitted effect of over 50% in size). The essentials: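 Luminescent ATP signal (CellTiter-Glo, 30 min room temperature) measures viable lymphoblastoid cells after 24 hr compound treatment at 37 C. Decreased ATP reflects acute toxicity; AC50 values come from Hill-equation modeling.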
Test [6] can be described thus: Cell Viability - LYMP1-002 - Assay at 24 hr (AID 993; active = well fitted curve in the direction sought with a large enough effect; an effect the other way counts as inactive or inconclusive; also: % is scaled to controls: 0 for no effect and ±100 for the full control effect). The essentials:
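Cells plated 2500/well, 5 hr 37 C; compounds added, 24 hr 37 C; CellTiter-Glo added, 30 min RT; luminescence read. Tetraoctylammonium bromide positive control. Hill-equation AC50.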

The nature of test [7]: Cell Viability - LYMP1-002 - Assay at 40 hr (AID 994; active = well fitted curve in the direction sought with a large enough effect; an effect the other way counts as inactive or inconclusive;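 also: 0% = DMSO only and full inhibition = 92 µM tetraoctylammonium bromide; nearly all actives have a fitted effect of over 60% in size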). The essentials:
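Luminescent ATP signal served as the viability readout, with decreases taken as toxicity. Cells were treated with compounds across a concentration range for 40 hours at 37 C, and AC50 values came from standard Hill modeling.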

Test [8] can be described thus: qHTS Assay for Lipid Storage Modulators (AID 1519). As to activity change, negative = inhibition: % is scaled to controls: 0 for no effect and ±100 for the full control effect. The settings on record: Drosophila S3 cells, BODIPY lipid droplet/cell ratio, laser cytometry, cells loaded with oleic acid. The method, boiled down:
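Cells seeded at 5,000 per well were treated with compounds over a concentration series and loaded with oleic acid (400 uM, as added). Lipid droplet fluorescence (488 nm excitation, 500-530 nm channel) was read by laser-scanning cytometry and normalized to 20 uM Triacsin C.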

Test [9] can be described thus: qHTS Assay for Identification of Small Molecule Inducers of Hypoxia Response (AID 2120; active = well fitted curve in the direction sought with a large enough effect in the signal ratio, with a control signal flat, not every such curve was filed as active; the % refers to the signal ratio; also: 0% is about no effect). The method, boiled down:
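ME-180 HRE-bla cells plated in Opti-MEM/0.5% dialyzed FBS, rested 4-5 h, then dosed with compound titrations by pin tool. After 17 h at 37 degrees C, CCF4 dye loaded 2.5 h at RT; 460/530 nm ratio gave %Activity and AC50.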

The target of test [10] is Ubiquitin carboxyl-terminal hydrolase 1 (Homo sapiens) (UniProt O94782). Put plainly: Inhibitors of USP1/UAF1: Pilot qHTS (AID 504865; active = well fitted curve in the direction sought with a large enough effect; an effect the other way counts as inactive or inconclusive; also: potency is read from the fitted curve at half-maximal effect; nearly all actives have a fitted effect of over 35% in size). The essentials: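 Enzyme-free wells gave the negative control, while test wells held 1nM USP1/UAF1 preincubated with compound for 15 min at room temperature. Ub-Rho at 150nM final started the reaction, and fluorescence at 480/540 nm was recorded kinetically.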
Sequence of Ubiquitin carboxyl-terminal hydrolase 1 (Homo sapiens) (O94782 whole entry, looked up): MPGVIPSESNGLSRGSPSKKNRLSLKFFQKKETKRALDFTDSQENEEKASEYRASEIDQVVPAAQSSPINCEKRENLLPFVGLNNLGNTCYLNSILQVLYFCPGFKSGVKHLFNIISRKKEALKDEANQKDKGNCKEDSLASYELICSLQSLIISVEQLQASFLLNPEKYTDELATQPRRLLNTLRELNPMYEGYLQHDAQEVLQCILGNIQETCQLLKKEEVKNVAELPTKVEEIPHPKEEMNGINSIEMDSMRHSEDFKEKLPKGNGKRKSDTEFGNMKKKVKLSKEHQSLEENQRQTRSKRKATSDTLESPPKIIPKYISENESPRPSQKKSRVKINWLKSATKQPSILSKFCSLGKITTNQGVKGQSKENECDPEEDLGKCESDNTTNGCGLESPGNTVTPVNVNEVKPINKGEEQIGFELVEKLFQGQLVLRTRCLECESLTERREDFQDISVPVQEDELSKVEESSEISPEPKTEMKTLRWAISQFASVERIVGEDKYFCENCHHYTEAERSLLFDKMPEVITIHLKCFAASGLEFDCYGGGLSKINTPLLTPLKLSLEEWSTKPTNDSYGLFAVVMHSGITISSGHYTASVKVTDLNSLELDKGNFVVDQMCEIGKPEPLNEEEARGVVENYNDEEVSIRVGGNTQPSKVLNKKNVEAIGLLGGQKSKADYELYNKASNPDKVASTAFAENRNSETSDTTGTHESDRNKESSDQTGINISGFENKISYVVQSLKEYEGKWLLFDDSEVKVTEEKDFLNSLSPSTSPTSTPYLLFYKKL

Test [11] deals with Estrogen receptor (Homo sapiens) (UniProt P03372). Nature of the test: qHTS assay for small molecule agonists of estrogen receptor alpha signaling (AID 588514).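 Also: 0% = vehicle only and 100% = reference agonist; nearly all actives have a fitted effect of over 70% in size.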 The essentials: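 Cells were plated at 5000/well, incubated 4 hrs at 37 C, dosed with compound titration series, incubated 18 hrs at 37 C, loaded with CCF4 dye for 2 hrs at RT, then fluorescence was read.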
Sequence of Estrogen receptor (Homo sapiens) (P03372 whole entry, looked up): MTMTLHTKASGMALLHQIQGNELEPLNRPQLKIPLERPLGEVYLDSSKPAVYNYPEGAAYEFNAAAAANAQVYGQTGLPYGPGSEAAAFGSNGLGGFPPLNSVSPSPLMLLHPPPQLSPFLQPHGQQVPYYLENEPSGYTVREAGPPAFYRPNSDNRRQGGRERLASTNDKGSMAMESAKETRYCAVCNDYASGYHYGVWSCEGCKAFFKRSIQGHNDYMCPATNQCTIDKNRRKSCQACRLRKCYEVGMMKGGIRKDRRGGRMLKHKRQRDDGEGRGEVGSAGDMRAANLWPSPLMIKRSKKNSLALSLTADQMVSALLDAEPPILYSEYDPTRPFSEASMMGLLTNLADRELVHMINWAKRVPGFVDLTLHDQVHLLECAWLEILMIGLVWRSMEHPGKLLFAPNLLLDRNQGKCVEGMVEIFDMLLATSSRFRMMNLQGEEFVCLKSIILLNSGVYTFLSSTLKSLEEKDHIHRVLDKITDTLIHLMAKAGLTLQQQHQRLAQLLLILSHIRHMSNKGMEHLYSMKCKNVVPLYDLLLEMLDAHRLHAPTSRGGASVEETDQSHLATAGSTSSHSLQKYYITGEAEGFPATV
Test [12] addresses Bile acid receptor (Homo sapiens) (UniProt Q96RI1). Nature of the test: qHTS assay for small molecule antagonists of farnesoid X receptor signaling (AID 588526). Also: potency is read from the fitted curve at half-maximal effect. The essentials:
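Antagonist mode: titrated compounds tested against chenodeoxycholic acid stimulation (normalized to 50 uM CDCA and DMSO) in GeneBLAzer HEK293T cells for 16 h. Beta-lactamase read by CCF4 fluorescence; IC50 from Hill fits.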

Test [13] shares this target. Put plainly: qHTS assay for small molecule agonists of farnesoid X receptor signaling (AID 588527).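 Also: 0% = vehicle basal and 100% = reference agonist.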 The following applies: HEK293T FXR-UAS-bla, beta-lactamase ratio, 16 h; activation: stronger effect = higher value. The essentials:
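FXR-UAS-bla HEK293T cells (10% dialyzed FBS) preincubated 5-7 h at 37 C, then compounds at up to 92 uM for 16 h at 37 C. CCF4 beta-lactamase read-out after 2 h RT. Normalized to chenodeoxycholic acid (100 uM) and DMSO; Hill fit gave EC50 and efficacy.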

Test [14] concerns the target Glucocorticoid receptor (Homo sapiens) (UniProt P04150). Nature of the test: qHTS assay for small molecule agonists of glucocorticoid receptor signaling (AID 588532; active = well fitted curve in the direction sought with a large enough effect in the signal ratio, with a control signal flat; the % refers to the signal ratio;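 also: 100% = dexamethasone at 0.1 µM and 0% = DMSO only wells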). The following applies: HeLa MMTV-bla, beta-lactamase ratio, agonist, 18 h; stronger effect = higher value; percent of dexamethasone control, DMSO zero. The method, boiled down:
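MMTV-bla HeLa beta-lactamase reporter cells in 1% charcoal/dextran FBS medium, compounds up to 92 uM for 18 h at 37 C, CCF4 readout; normalized to 0.1 uM dexamethasone (100%), EC50 and efficacy from Hill fits.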

Test [15] addresses Vitamin D3 receptor (Homo sapiens) (UniProt P11473). Nature of the test: qHTS assay for small molecule antagonists of vitamin D receptor signaling (AID 588541).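 Also: receptor activated by calcitriol during compound treatment; % is scaled to controls: 0 for no effect and ±100 for the full control effect.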 The essentials:
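VDR-UAS-bla HEK293T cells in 2% charcoal-stripped FBS were stimulated with 1-alpha,25-dihydroxyvitamin D3 (3 nM final) plus compound for 16 h at 37 C. The beta-lactamase CCF4 readout was normalized to 50 nM agonist and DMSO, and Hill fits gave IC50.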

The target is the same in test [16]. Put plainly: qHTS assay for small molecule agonists of vitamin D receptor signaling (AID 588543).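 Also: 0% = DMSO basal and 100% = reference agonist control.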 The method, boiled down:
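Measured: β-lactamase reporter activity (CCF4, 405 nm excitation, 460/530 nm emission) in HEK293T VDR-UAS-bla cells after 16 h compound exposure at 37 °C. Normalization against 50 nM 1α,25-dihydroxyvitamin D3 and DMSO; Hill-fit EC50.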

Test [17] can be described thus: qHTS assay for small molecule agonists of retinoid X receptor alpha signaling (AID 588544).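 As to activation: 0% = DMSO basal wells and 100% = reference agonist.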 The settings on record: HEK293T RXRa-UAS-bla, beta-lactamase reporter, 18 h; 530 nm emission.
Test [18] deals with Retinoic acid receptor RXR-alpha (Homo sapiens) (UniProt P19793). Described as above.
Sequence of Retinoic acid receptor RXR-alpha (Homo sapiens) (P19793 whole entry, looked up): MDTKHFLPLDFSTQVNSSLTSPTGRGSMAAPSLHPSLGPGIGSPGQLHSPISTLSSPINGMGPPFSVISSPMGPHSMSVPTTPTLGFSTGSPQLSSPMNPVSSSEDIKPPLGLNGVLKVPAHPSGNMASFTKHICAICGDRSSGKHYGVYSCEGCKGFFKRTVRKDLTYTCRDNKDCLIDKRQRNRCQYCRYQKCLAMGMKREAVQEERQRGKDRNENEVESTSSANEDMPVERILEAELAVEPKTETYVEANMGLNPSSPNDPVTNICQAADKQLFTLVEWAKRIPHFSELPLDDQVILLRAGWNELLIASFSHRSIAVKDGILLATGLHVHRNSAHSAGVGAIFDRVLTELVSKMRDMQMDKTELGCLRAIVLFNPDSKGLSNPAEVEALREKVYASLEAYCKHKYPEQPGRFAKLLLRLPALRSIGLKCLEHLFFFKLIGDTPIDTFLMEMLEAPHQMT
Test [19] concerns the target Thyroid hormone receptor beta (Homo sapiens) (UniProt P10828). Put plainly: qHTS assay for small molecule agonists of thyroid hormone receptor beta signaling (AID 588545).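 Also: 0% = DMSO only and 100% = 10 nM T3.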 The method, boiled down: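 TR-UAS-bla GripTite HEK 293 cells (2500/well, medium with 2% charcoal/dextran FBS) were treated in agonist mode for 18 h at 37 C, titrated. Beta-lactamase was read by CCF4 ratio after 2 h; normalized to 10 nM T3 (100%) and DMSO, Hill-fitted for EC50 and efficacy.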

Test [20] in a line: qHTS assay for small molecule antagonists of retinoid X receptor alpha signaling (AID 588546).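 Also: cells stimulated with 9-cis-retinoic acid as agonist; % is scaled to controls: 0 for no effect and ±100 for the full control effect.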 The following applies: HEK293T RXRa-UAS-bla, beta-lactamase ratio, antagonist mode; measured here: W530 green channel, cytotoxicity proxy. The essentials: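 Beta-lactamase reporter inhibition, read as CCF4 fluorescence ratio (ex 405, em 460/530 nm) after 2 h at RT. HEK293T UAS-bla cells, 2500/well, were stimulated with 9-cis-RA at 500 or 100 nM final alongside test compound for 18 h at 37 C.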

Values joined by “and” are separate entries in the source; they are usually repeats but may differ in a detail not shown here. Equal entries are not always repeated. Inconclusive results are not listed. Active and inactive are the calls of the source. Unless noted, calls follow the shape of the full dose curve.

Sequence of Bile acid receptor (Homo sapiens) (Q96RI1 whole entry, looked up): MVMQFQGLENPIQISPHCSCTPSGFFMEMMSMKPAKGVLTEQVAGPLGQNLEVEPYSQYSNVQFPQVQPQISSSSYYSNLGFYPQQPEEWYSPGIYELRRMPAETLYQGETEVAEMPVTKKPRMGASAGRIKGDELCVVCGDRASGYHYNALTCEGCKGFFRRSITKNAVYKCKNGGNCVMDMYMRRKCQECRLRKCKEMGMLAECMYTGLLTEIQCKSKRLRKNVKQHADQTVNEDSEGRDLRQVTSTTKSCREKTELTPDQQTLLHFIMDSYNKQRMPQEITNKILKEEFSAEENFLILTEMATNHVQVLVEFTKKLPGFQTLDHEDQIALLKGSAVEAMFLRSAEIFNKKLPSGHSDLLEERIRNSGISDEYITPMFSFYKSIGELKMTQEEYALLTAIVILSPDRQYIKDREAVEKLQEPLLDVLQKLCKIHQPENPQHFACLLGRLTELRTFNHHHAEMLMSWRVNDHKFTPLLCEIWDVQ
Sequence of Vitamin D3 receptor (Homo sapiens) (P11473 whole entry, looked up): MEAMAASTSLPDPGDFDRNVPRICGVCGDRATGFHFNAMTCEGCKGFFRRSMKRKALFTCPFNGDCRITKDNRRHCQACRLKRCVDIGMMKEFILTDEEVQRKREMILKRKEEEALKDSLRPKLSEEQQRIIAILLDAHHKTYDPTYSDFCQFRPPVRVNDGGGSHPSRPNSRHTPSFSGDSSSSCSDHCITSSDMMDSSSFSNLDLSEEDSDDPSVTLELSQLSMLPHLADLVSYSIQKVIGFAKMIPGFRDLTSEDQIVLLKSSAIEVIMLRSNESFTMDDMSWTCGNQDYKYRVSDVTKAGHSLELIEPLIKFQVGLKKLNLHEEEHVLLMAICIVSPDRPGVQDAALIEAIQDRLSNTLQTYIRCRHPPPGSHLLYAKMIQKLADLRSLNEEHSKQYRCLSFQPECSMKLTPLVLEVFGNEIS
Sequence of Thyroid hormone receptor beta (Homo sapiens) (P10828 whole entry, looked up): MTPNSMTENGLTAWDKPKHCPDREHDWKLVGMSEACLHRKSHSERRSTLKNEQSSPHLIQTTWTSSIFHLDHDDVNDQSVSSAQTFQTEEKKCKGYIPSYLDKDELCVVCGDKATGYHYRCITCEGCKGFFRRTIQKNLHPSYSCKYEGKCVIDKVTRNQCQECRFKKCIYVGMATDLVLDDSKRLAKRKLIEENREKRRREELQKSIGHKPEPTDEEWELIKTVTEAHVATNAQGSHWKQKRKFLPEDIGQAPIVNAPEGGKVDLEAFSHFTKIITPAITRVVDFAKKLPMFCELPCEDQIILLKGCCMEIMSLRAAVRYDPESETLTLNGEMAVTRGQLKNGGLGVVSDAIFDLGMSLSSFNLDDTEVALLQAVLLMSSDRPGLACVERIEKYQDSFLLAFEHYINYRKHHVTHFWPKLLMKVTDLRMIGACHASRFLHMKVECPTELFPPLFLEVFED
Sequence of Glucocorticoid receptor (Homo sapiens) (P04150 whole entry, looked up): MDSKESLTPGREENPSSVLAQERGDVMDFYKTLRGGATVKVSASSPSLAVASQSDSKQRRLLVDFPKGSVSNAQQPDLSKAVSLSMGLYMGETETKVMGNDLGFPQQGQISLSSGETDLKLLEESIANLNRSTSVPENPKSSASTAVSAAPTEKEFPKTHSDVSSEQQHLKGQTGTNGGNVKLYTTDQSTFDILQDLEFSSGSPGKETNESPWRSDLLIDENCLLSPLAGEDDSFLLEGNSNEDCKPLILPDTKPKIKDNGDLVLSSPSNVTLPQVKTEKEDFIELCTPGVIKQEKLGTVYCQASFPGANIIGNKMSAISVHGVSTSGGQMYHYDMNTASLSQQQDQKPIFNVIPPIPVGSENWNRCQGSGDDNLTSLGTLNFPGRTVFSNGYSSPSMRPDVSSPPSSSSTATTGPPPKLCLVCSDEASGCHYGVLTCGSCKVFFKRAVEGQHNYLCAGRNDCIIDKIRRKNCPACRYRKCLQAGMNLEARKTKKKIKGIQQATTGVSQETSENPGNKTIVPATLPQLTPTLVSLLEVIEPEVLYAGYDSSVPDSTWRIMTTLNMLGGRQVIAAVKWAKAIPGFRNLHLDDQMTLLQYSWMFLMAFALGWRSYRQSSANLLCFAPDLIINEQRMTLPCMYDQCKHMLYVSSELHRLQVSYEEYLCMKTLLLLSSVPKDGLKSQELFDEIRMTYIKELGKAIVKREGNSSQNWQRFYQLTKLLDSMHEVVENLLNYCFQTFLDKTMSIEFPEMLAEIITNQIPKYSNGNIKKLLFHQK

Take `Oc1c(Cl)c(Cl)c(Cl)c(Cl)c1Cl`: the call in test [1], in test [2], in test [3], in test [4], in test [5] and in test [6] was inactive. In addition, the result in [9], in test [15] and in [18] was inactive. In addition, the Potency entry in test [7], in [11], in test [16] and in test [19] was “inactive” each time. Further, the activity change, negative = inhibition in [8] (at 57.5 µM (top of the series)) was -4.15% (inactive). In addition, the max response in [8] (measured here: cell count channel max response) was -3.69%; in test [8] (measured here: lipid channel max response), -7.5%; in [17], 19.6%; in test [20], -15.3% and -8.92%. The Potency in test [10] was 79.4 µM (active); in test [12], 25.1 µM (active). Also, the activation in test [13] was 0.631% (inactive) and 4.93% (inactive); in [14], -3.18% (inactive).
